# ATXN viability: reduces viability in counter-screen for ATXN expression inhibitors | S2 cells (HEK-293 line with an ATXN2-luciferase reporter) viability, CellTiter-Fluor protease fluorescence, 24 h | Potency, µM (doses to about 56.7 µM), most hits filed as cytotoxic | 400,000 compounds, 0.49% hits; note: nearly all actives have a fitted effect of over 40% in size
# HepG2 viability: counter-screen for TGF-b inhibitors: cytotoxicity in HepG2 cells; 410,000 compounds, 0.76% hits; HepG2 CAGA-GFP viability, ATP luminescence, 18 h; AID 588856; Potency, µM (top dose mostly 46.1 µM), for the others: top-dose activity change, negative = cytotoxicity, hits mostly cytotoxic
#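 HepG2 CAGA-GFP cells (1000/well, DMEM with 1% FBS) received compound, then TGF-beta at 500 pg/mL final, and were incubated 18 hours at 37 degrees C. Viability was read by CellTiter-Glo luminescence. Media-only wells were set as complete cell-killing and DMSO as no toxicity.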
# TGFb SMAD3 inh: TGF-b pathway inhibition; Potency, µM (series often up to 46.1 µM), for inactives: top-dose activity, negative = inhibition, most hits filed as inhibitors; HepG2 CAGA-GFP TGF-b/SMAD3 reporter, GFP fluorescence, 18 h; TGF-beta stimulated, 500 pg/mL final; 410,000 compounds, 1.2% hits; note: % is set by controls: 0 for no effect and ±100 for the full control effect; nearly all actives have a fitted effect of over 65% in size
#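 HEPG2 CAGA-GFP, 1000 cells/well; 2 h settle, 37 C; cpd via pin tool; TGF-b 500 pg/mL final; 18 h, 37 C; GFP imaging ex488/em500-530; %Activity normalised to -TGF-b and +DMSO controls; CRC fit, curve class.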
# ATXN2 expr inh: inhibitors of ATXN2 expression; 360,000 compounds, 0.72% hits; Potency, µM (doses to about 57 µM), for the others: at the highest dose activity change, negative = inhibition, usual class: inhibitors; HEK-293 ATXN2-luciferase reporter, luminescence, 24 h; note: % is set by controls: 0 for no effect and ±100 for the full control effect; nearly all actives have a fitted effect of over 55% in size
#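 ATXN2-luciferase reporter cells (luciferase flanked by upstream and downstream ATXN2 gene portions) were treated 24 h at 37 °C with compounds at up to 57 uM. SteadyGlo luminescence gave expression; GF-AFC fluorescence gave viability.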
# * marks the source's active call; other numbers are inactive results; i = inactive; ? = inconclusive; . = no result shown; ! = not confirmed by another sample; [ ] = another dose, or the depositor's remark. This is a sample that favours compounds with a hit; in the whole collection about 2.3% have one here. Calls come from the whole dose curve; as a rule, active = well fitted curve in the direction sought with a large enough effect; inconclusive = small, poorly fitted or top-dose-only effect, or another doubt; inactive = no such curve, though single readings can be large; an effect the other way counts as inactive or inconclusive. Potency is the fitted concentration of half-maximal effect.
SMILES,ATXN viability,HepG2 viability,TGFb SMAD3 inh,ATXN2 expr inh
COc1ccc(C2=C(C(C)=O)Sc3nnc(-c4ccc(C)cc4)n3N2C(C)=O)cc1OC,.,-16%,?,.
CN1CC[C@@]2(C)c3cc(O)ccc3N(C)[C@@H]12,14µM*,18µM*!,?,-22%
CCc1ccc(NC(=O)Cn2c(=O)oc3cc(S(=O)(=O)N4CCCCCC4)ccc32)cc1,.,-42%,.,.
CC(C)CCn1c(N)c(C(=O)NCc2cccs2)c2nc3ccccc3nc21,i,-1%,-1%,?
CCCCCN=C(N)N/N=C/c1c[nH]c2ccc(OC)cc12,18µM*,16µM*,?,5.6µM*!
COc1ccc(NC(=O)C(Cc2ccccc2)NS(=O)(=O)c2ccc3c(c2)oc(=O)n3C)c(OC)c1 (stereo not drawn),i,1%,0%,5%
COc1cccc(CSc2nc(-c3ccccc3OC)nc3c2Cc2c(CO)cnc(C)c2O3)c1,?,-1%,31%,?
S=C(SSC(=S)N1CCCCC1)N1CCCCC1,10µM*!,.,.,-90%
CCOC(=O)[C@]12Cc3cc(C)ccc3[C@H]1N(Cc1ccccc1)C(=O)c1cc(OC)ccc12,32µM*,.,.,?
Cc1nn(C(C)(C)C)c(C)c1/C=N/OC(=O)Nc1ccc(Cl)c(Cl)c1,i,-78%,18µM*,.
CSCCC(c1nnnn1-c1c(C)cccc1C)N1CCC(n2c(=O)[nH]c3ccccc32)CC1 (stereo not drawn),?,-13%,-18%,0%
CC(=O)N1CCCc2cc(S(=O)(=O)N3CCCC(C(=O)N4CCN(c5ccccc5F)CC4)C3)ccc21 (stereo not drawn),?,-14%,-24%,?
COc1ccc(Oc2cc(NC(=O)c3nn(C)cc3[N+](=O)[O-])cc([N+](=O)[O-])c2)cc1,i,18µM*,10µM*,-4%
C=CCC1(C(C)CC)C(=O)NC(=O)NC1=O (stereo not drawn),i,.,.,3%
CC12CC[C@H]3[C@@H](CCC4(O)C[C@H](O)CCC34/C=N/NC(=O)Cc3ccccc3)C1(O)CCC2C1=CC(=O)OC1 (stereo partly drawn),i,-41%,-23%,?
CSCCC(c1nnnn1-c1c(C)cccc1C)N1CCC2(CC1)C(=O)NCN2c1ccccc1 (stereo not drawn),?,-43%,11µM*,?
C[C@@H]1CC2=CC(=O)CC[C@@H]2[C@H]2CC[C@@]3(C)[C@@H](CC[C@]3(C)O)[C@@H]21,i,.,.,-10%
CCN1/C(=C/C=C/C2=[N+](CC)c3ccccc3C2(C)C)C(C)(C)c2ccccc21,7.9µM*,-79%,?,.
CC(C)(C)OC(=O)NCc1ccc(CNC(=O)c2[nH]cnc2C(=O)Nc2ccccc2F)cc1,?,-36%,-19%,?
CO[C@H]1CCC(O[C@H]2C[C@H]([C@]3(C)CC[C@]4(C[C@H](O)[C@@H](C)[C@@H]([C@@H](C)C=C(C)C(=O)[C@H](C)C[C@H](C)C(=O)O)O4)O3)O[C@]3(O[C@@H]([C@H]4O[C@@](O)(CO)[C@H](C)C[C@H]4C)C[C@H]3C)[C@H]2C)O[C@H]1C (stereo partly drawn),.,.,.,3.1µM*
COC(=O)c1cn(Cc2ccc(F)cc2)c2ccccc12,i,9%,8%,.
CCn1cc(C(=O)NCCc2ccc(OC)c(OC)c2)c(=O)c2cc(S(=O)(=O)N(C)C3CCCCC3)ccc21,.,-5%,?,?
O=c1[nH]c2ccccc2n1C1CCN(C(c2nnnn2Cc2ccccc2)C2CC2)CC1 (stereo not drawn),?,0%,-40%,?
CC(=O)OC(C)(C)/C=C/C(=O)[C@](C)(O)C1[C@H](O)C[C@@]2(C)C3CC=C4C(C[C@H](O)C(=O)C4(C)C)[C@]3(C)C(=O)C[C@]12C (stereo partly drawn),?,-19%,?,?
ClCCN(CCCl)c1ccc(C=Nc2ccc(/C=C/c3ccncc3)cc2)cc1,.,-24%,-9%,.
SMILES,ATXN viability,HepG2 viability,TGFb SMAD3 inh,ATXN2 expr inh
CCNC(=O)[C@H]1O[C@@H](n2cnc3c(N)ncnc32)[C@H](O)[C@@H]1O,i,14%,-15%,9%
COc1ccc(NC(=O)Cn2c(=O)oc3cc(S(=O)(=O)NCc4ccccc4)ccc32)c(OC)c1,.,-32%,0%,.
C=C1C(=O)OC2C1CCC(C)C1(O)C=CC(=O)C21C (stereo not drawn),11µM*,-35%,?,11µM*
CCOC(=O)[C@]12Cc3cc(OC)ccc3[C@H]1N(CC(=O)OC)C(=O)c1ccccc12,?,.,.,15%
CN1C(=O)/C(=C/c2ccc(Cl)s2)C(=O)NC1=S,16µM*,-20%,-14%,?
CC(C)CNC(=O)c1c(N)n(Cc2ccco2)c2nc3ccccc3nc12,.,-87%,22µM*,?
Cc1ccc(-c2cc(C(F)F)n3ncc(C(=O)N4CCc5ccccc5C4)c3n2)cc1,i,-13%,11µM*,.
O=c1[nH]c2ccccc2n1C1CCN(C(CCc2ccccc2)c2nnnn2C2CCCCC2)CC1 (stereo not drawn),.,-7%,?,14µM*
CCOC(=O)[C@]12Cc3cc(OC)ccc3[C@H]1N(C)C(=O)c1cc(OC)ccc12,14µM*,.,.,?
Cc1ccc(NC(=O)C2CCCN(C(=O)c3cnn(-c4ccccc4)c3-n3cccc3)C2)cc1 (stereo not drawn),i,-9%,?,-10%
O=C1C(=O)c2ccccc2-c2ccccc21,2.8µM*,1.3µM*,1.1µM*,2.5µM*
C=C(C=O)C[C@@H]1C[C@H](O)C2OC3C[C@]4(C)OC5/C=C\CC6OC7C(CC=CCC6OC5CCCC4OC3CC2O1)OC1CC2OC3CC(=O)OC3C[C@@H](C)C[C@@]2(C)OC1C[C@@H]7C (stereo partly drawn),1.8µM*,.,?,1.6µM*
C[C@H]1COC2=C1C(=O)C(=O)c1c2ccc2c1CCCC2(C)C,?,10µM*,4.5µM*,3%
COc1ccc(CNC(=O)C(CC(C)C)NS(=O)(=O)c2ccc3c(c2)oc(=O)n3C)cc1 (stereo not drawn),i,6%,?,-11%
COc1cc2c(cc1/C=C/[N+](=O)[O-])OCO2,28µM*,-61%,?,-8%[11.3 µM]
Cc1ccc(NC(=O)c2cc(S(=O)(=O)N3CCOCC3)c(Cl)cc2Cl)cc1,?,-29%,?,?
CC(C)c1ccc(NC(=O)Nc2nc(C(N)CCc3ccccc3)cs2)cc1 (stereo not drawn),28µM*,7.9µM*,?,28µM*
Cc1cc2ccccc2n1-c1ccc(C(=O)N2CCC(C(=O)NCc3ccc(Cl)cc3)CC2)s1,.,-27%,?,.

# Assay outcomes (PubChem BioAssay)
